A selection: hits, their analogues and other compounds. The true share with any hit is near 9.3%.
VACV Venus inh – qHTS for Stage-Specific Inhibitors of Vaccinia Orthopoxvirus: Venus Reporter Primary qHTS; Vaccinia virus Venus reporter expression, fluorescence; Potency, µM (titrated, usually from 36.5 µM), for the others: at the top dose activity change, negative = inhibition, actives largely listed as inhibitors; hit rate 0.46% among 330,000; AID 720580, 2013; calls by dose curve; tested in A549 cells; note: potency is the fitted concentration of half-maximal effect; nearly all actives have a fitted effect of over 30% in size
Sm TGR block – qHTS Assay for the Inhibitors of Schistosoma Mansoni Peroxiredoxins; AID 485364, 2010; purified TGR, DTNB reduction, TNB absorbance 405 nm; hit rate 3% among 360,000; Potency, µM (top dose mostly 114 µM), inactives show at the top dose activity change, negative = inhibition, hits mostly inhibitors; Schistosoma mansoni thioredoxin glutathione reductase (TGR), Q962Y6; note: potency is the fitted concentration of half-maximal effect; nearly all actives have a fitted effect of over 60% in size
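TGR 20 nM + NADPH 100 uM (dispensed conc.), cpd preinc 15 min RT; start with NADPH (500 uM addition) then DTNB (15 mM addition). Kinetic TNB absorbance, 405 nm filter. Four-parameter Hill fit across titration.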
HCMV antiviral – qHTS Assay for inhibitors of the human cytomegalovirus (HCMV). HFF cells, HCMV-luciferase reporter, 72 h; active compounds read low. activity change, negative = inhibition, % at 57.5 µM. hit rate 4.5% among 410,000; in the data active = activity change below about -60%; inconclusive = no clear call, values can overlap the other calls; inactive = above about -39%
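Steps: HFFs plated, 16 h 37C; compounds added; HCMV-luciferase added to MOI 1 PFU/cell; 72 h 37C; OneGlo reagent, 5 min room temperature; luminescence read, normalized to controls.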
Vaccinia mCherry – qHTS for Stage-Specific Inhibitors of Vaccinia Orthopoxvirus: mCherry Reporter Primary qHTS; Vaccinia virus mCherry reporter infection, fluorescence; Potency, µM (doses to about 36.5 µM), for the others: at the highest dose activity change, negative = inhibition, usual class: inhibitors; hit rate 0.63% among 310,000; calls by dose curve; tested in A549 cells; note: potency is the fitted concentration of half-maximal effect; nearly all actives have a fitted effect of over 35% in size
HCV inhibitor – qHTS Assay for Inhibitors of Hepatitis C Virus (HCV). Huh7.5.1 HCVcc-Cre infection, luciferase reporter, 44 h. Potency, µM (doses to about 41.8 µM), for the others: top-dose activity change, negative = inhibition, most hits filed as inhibitors. hit rate 3.4% among 340,000. AID 651820, 2012; note: potency is the fitted concentration of half-maximal effect
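Infectious HCVcc-Cre (~0.5 moi) was added to cells just after compound, with cells seeded 4 h earlier at 1,000 per well. Luciferase activity after 44 h culture reported infection; substrate was incubated 15 min at room temperature before reading.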
FMDV inh – High Throughput Screening for Foot and Mouth Disease Virus Antivirals; AID 1159524, 2015; Potency, µM (titrated, usually from 57.9 µM), for inactives: at the highest dose activity change, negative = inhibition, hits mostly inhibitors; FMDV antiviral cell-based qHTS; hit rate 1.2% among 410,000; calls by dose curve; tested in HEK293T cells; note: read-out not given here; potency is the fitted concentration of half-maximal effect; nearly all actives have a fitted effect of over 45% in size
* = called active by the depositor; i = inactive; u = inconclusive; x = not tested or not shown; [ ] = another dose, or the depositor's remark. Unless noted, calls come from the whole dose curve; as a rule, active = well fitted curve in the direction sought with a large enough effect; inconclusive = small, poorly fitted or top-dose-only effect, or another doubt; inactive = no such curve, though single readings can be large; an effect the other way counts as inactive or inconclusive. % is set by controls: 0 for no effect and ±100 for the full control effect.

SMILES | VACV Venus inh | Sm TGR block | HCMV antiviral | Vaccinia mCherry | HCV inhibitor | FMDV inh
O=C(c1ccc(Cl)cc1)c1ccc(CN2C(=O)c3ccccc3C2=O)o1 | -4.3% | -33.0% | -12.6 | -13.3% | -0.8% | -3.8%
COC(=O)c1c(C)oc2ccc(N(C(=O)c3ccncc3)S(=O)(=O)c3ccc(OC)cc3)cc12 | -27.4%[7.34 µM] | -2.2% | -95.2* | -29.5%[7.34 µM] | x | -22.3%
Cc1cncn1CCc1nc2c3ccccc3nc(SCC(=O)Nc3ccc(F)cc3)n2n1 | 9.5% | 6.5% | -5.4 | -2.5% | x | -10.8%
O=C(COC(=O)CN1C(=O)c2ccccc2C1=O)NC1CCCC1 | 5.4% | -0.4% | -4.1 | 7.9% | 17.4% | -4.9%
Cc1ccc(NC2=CC(=O)C(=O)c3ccccc32)c(C)c1 | x | -20.3% | -96.3* | x | u | u
C=CCNC(=S)/N=c1/ccccn1CC | -9.7% | u | -98.0* | i | 24.9% | -5.6%
O=C(Nc1ccc2nc(N3CCOCC3)sc2c1)c1cc2ccccc2o1 | -8.8% | x | 43.6 | u | x | -28.9%
COc1ccc(Nc2nc(N3CCCC3)c3ccccc3n2)cc1 | 10µM* | 7.0% | -6.9 | 8.91µM* | 10µM* | u
Cc1ccc(NC(=O)c2ccc(S(=O)(=O)N(C)c3ccccc3)cc2)cc1S(=O)(=O)N1CCOCC1 | x | x | 0.0 | x | u | 12.6µM*
CCCCCCC[C@@H](C/C=C/CCC(=O)N(C)C/C(=C/Cl)C/C(=C\C(=O)N1C[C@H](O)CC1=O)OC)OC | u | x | -15.1 | -14.8% | u | 31.6µM*
CCN1CCN(Cc2ccc(NC(=O)c3ccc(C)c(NC(=O)C(=O)c4c[nH]c5ccccc45)c3)cc2C(F)(F)F)CC1 | 10µM* | -21.9% | -101.0* | 11.2µM* | u | u
CC(C)NC(=S)N/N=C1\CCCCc2ccccc21 | x | -20.3% | u | x | u | -12.1%
C=C1CCN(Cc2ccccc2)S(=O)(=O)c2ccccc21 | -8.1% | -5.4% | -22.4 | i | -12.0% | -5.0%
Cc1c(Cl)c([N+](=O)[O-])nn1CCCC(=O)Nc1cc(Oc2ccccc2)cc([N+](=O)[O-])c1 | -4.8% | 0.9% | 12.4 | -6.5% | u | -11.4%
COc1ccc(CCNC(=O)CSc2nc(N)cc(=O)[nH]2)cc1OC | -7.0% | 4.8% | -19.2 | i | -0.3% | -9.0%
CCOC(=O)c1ccc(NC(=O)Nc2c(C)n(C)n(-c3ccccc3)c2=O)cc1 | -10.1% | 2.2% | 48.7 | -17.8% | x | -17.3%
CC(C)Nc1nc(-c2ccccc2)nc(-n2ccnc2)n1 | x | 6.5% | -19.7 | x | 2.82µM* | -3.0%
Cc1ccc(C(=O)Cc2ccccc2)cc1 | -2.1% | x | -5.7 | -3.7% | -2.4% | 37.5%
COc1cc(CNc2ccc(N3CCCC3)cc2)ccc1OCc1ccccc1 | 1.5% | 44.7µM* | -1.6 | -13.2% | u | -27.1%
O=C(NCCSCc1ccco1)Nc1ccccc1 | -10.4% | 35.5µM* | 29.0 | i | 6.6% | 93.6%
CC1C(=O)OC2C1CCC1(C)CCC(=O)C(C)C21 (stereo not drawn) | 0.4% | 3.55µM* | -31.9 | -9.7% | 8.8% | -25.4%
O=C1CS/C(=C\[N+](=O)[O-])N1c1ccc(OC(F)(F)F)cc1 | x | 8.5% | 25.0 | x | -4.1% | -16.5%
CC1(C)CC(NC(=O)CCc2ccccc2)CC(C)(C)N1 | 2.0% | 0.0% | -11.3 | x | -0.4% | 0.0%
CSCCC1c2cccn2-c2ccccc2N1C=Nc1c(C)cccc1C (stereo not drawn) | x | x | 15.9 | x | x | x
CCOc1cccc(C=NNC(=O)C(=O)Nc2cccc(C(F)(F)F)c2)c1O | x | x | -62.3* | x | x | x
SMILES | VACV Venus inh | Sm TGR block | HCMV antiviral | Vaccinia mCherry | HCV inhibitor | FMDV inh
CCOC(=O)c1c(NC(=O)Cn2nnc3ccccc32)sc2c1CCC(C)C2 (stereo not drawn) | u | -18.1% | -30.9 | x | 1.58µM* | -25.0%
NC(=O)C1CCN(C(=O)c2cnn(-c3ccccc3)c2NC(=O)c2cccc(F)c2)CC1 | -4.8% | 4.6% | 10.8 | -5.7% | 8.9% | 0.8%
O=C(Nc1sc2c(c1C(=O)NCc1cccnc1)CCCC2)c1ccco1 | x | u | 38.8 | x | 7.94µM* | -13.8%
COc1ccccc1NC(=O)Nc1ccc2[nH]c(=O)[nH]c2c1 | x | 2.3% | 7.6 | x | 9.6% | -13.0%
CCn1ncc(CNC(=O)CCSc2nc(-c3ccco3)cc(C(F)(F)F)n2)c1C | -12.6% | -15.7% | -17.8 | -1.3%[1.46 µM] | 10µM* | u
COc1ccc(OCC(=O)N2CCCC2=O)c([N+](=O)[O-])c1 | x | u | -18.8 | x | 15.2% | 2.2%
Cn1cnc2c1c(=O)n(Cc1ccc(F)cc1Cl)c(=O)n2C | -10.4% | 3.1% | -8.9 | -10.0% | 21.6% | -11.2%
CCCc1nc2c(sc3nc4c(cc32)COC(C)(C)C4)c(=O)n1CCN(C)C | -1.6% | -4.2% | 41.0 | i | 16.5% | -15.2%
CNC(=O)c1c(O)c2cccc3c2n(c1=O)CCC3 | -10.5% | 0.0% | -97.5* | -20.2% | u | -10.1%
Cn1nnnc1Sc1ccc([N+](=O)[O-])cc1Cl | u | -15.0% | u | 10µM* | -3.2% | -23.1%
O=C(O)c1cc([N+](=O)[O-])ccc1N1CCC(Cc2ccccc2)CC1 | -12.4% | 3.8% | -15.1 | i | 11.0% | 7.3%
COc1ccc(C(=O)/C(=C\c2ccco2)N2C=CC=CC2=C(C#N)C#N)cc1 | u | u | x | u | 11.2µM* | 11.2µM*
O=C(c1ccc([N+](=O)[O-])s1)N1CCCc2ccccc21 | u | u | u | 10µM* | u | -17.6%
C=CC[C@@H](CC(=O)N(CCO)Cc1ccccc1)C(=O)NCCOC(=O)[C@@H](CC=C)Cc1ccc(F)cc1 | -19.1% | x | -16.5 | u | u | u
COc1ccc(C(=O)CCNc2cccc(Cl)c2)cc1 | -11.3% | 44.7µM* | 77.2 | -2.9% | -2.6% | 44.0%
COCCCNc1oc(-c2ccccc2F)nc1C#N | -2.8% | 3.9% | 13.5 | -3.9% | u | 20.3%
